Results published in PubChem BioAssay (NCATS).
Results filed as inconclusive are left out. Active and inactive are the calls of the source. Unless noted, the call rests on the fitted dose curve; in most records, active means well fitted curve in the direction sought with a large enough effect; inconclusive means small, poorly fitted or top-dose-only effect, or another doubt; inactive means no such curve, though single readings can be large; an effect the other way counts as inactive or inconclusive.

Experiments:
[1] = target: Bile acid receptor (Homo sapiens) (UniProt Q96RI1); assay: qHTS assay for small molecule agonists of farnesoid X receptor signaling (AID 588527; calls by dose curve;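 further: series mostly up to about 77 µM; 0% = vehicle basal and 100% = reference agonist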); conditions: HEK293T FXR-UAS-bla, beta-lactamase ratio, 16 h; activation: stronger effect = higher value
Outline: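 Quantitative HTS used FXR-UAS-bla HEK293T cells with 16 h compound incubation at 37 C. EC50 values came from concentration-response curves normalized to chenodeoxycholic acid.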

[2] = qHTS for Inhibitors of the Functional Ribonucleoprotein Complex (vRNP) of Lassa (LASV) Arenavirus: LASV Primary Screen - GLuc reporter signal (AID 1347082; calls by dose curve; tested in HEK293 reporter line; further: series mostly up to about 57 µM; on the % scale 0 is the no-effect control and ±100 the full control effect; nearly all actives have a fitted effect of over 60% in size)
[3] = qHTS for Inhibitors of the Functional Ribonucleoprotein Complex (vRNP) of Lassa (LASV) Arenavirus: Viability assay - alamar blue signal for LASV Primary Screen (AID 1347083; calls by dose curve; tested in HEK293 reporter line; further: series mostly up to about 57 µM; on the % scale 0 is the no-effect control and ±100 the full control effect; nearly all actives have a fitted effect of over 80% in size)
[4] = qHTS for Inhibitors of the Functional Ribonucleoprotein Complex (vRNP) of Lymphocytic Choriomeningitis Arenaviruses (LCMV): Viability assay - alamar blue signal for LCMV Primary Screen (AID 1347085; calls by dose curve; tested in HEK293 reporter line; further: series mostly up to about 57 µM; on the % scale 0 is the no-effect control and ±100 the full control effect; nearly all actives have a fitted effect of over 80% in size)
[5] = target: Nucleoprotein (Lymphocytic choriomeningitis virus (strain Armstrong)) (UniProt P09992); assay: qHTS for Inhibitors of the Functional Ribonucleoprotein Complex (vRNP) of Lymphocytic Choriomeningitis Arenaviruses (LCMV): LCMV Primary Screen - GLuc reporter signal (AID 1347086; calls by dose curve; further: series mostly up to about 57 µM; on the % scale 0 is the no-effect control and ±100 the full control effect; nearly all actives have a fitted effect of over 70% in size)
[6] = target: Alpha-galactosidase (Coffea arabica) (UniProt Q42656); assay: Counterscreen for Glucocerebrosidase Inhibitors: qHTS Assay for Coffee Bean alpha-Galactosidase at pH 4.5 (AID 957);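 further: series mostly up to about 77 µM; plate controls were enzyme alone for no effect and no enzyme for full effect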
Outline: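 AC50 values derive from Hill-equation modeling of concentration-response data, normalized to no-enzyme and full-activity controls. The pH 4.5 citrate assay used 2 nM coffee bean enzyme and 80 uM fluorogenic substrate for 20 min.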

[7] = target: Alpha-galactosidase (Coffea arabica) (UniProt Q42656); assay: Counterscreen for Glucocerebrosidase Inhibitors: qHTS Assay for Coffee Bean alpha-Galactosidase at pH 5.9 (AID 998);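 further: plate controls were uninhibited enzyme for no effect and no-enzyme basal signal for full effect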
Outline: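 Green coffee bean enzyme (2 nM final) was incubated with compounds (0.7 nM–77 uM) and 4-methylumbelliferyl alpha-D-galactopyranoside (80 uM) in citrate buffer pH 5.9, 20 min at room temperature. High-pH stop; fluorescence 365/440 nm; AC50 from Hill fits.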

[8] = Inducers of the Endoplasmic Reticulum Stress Response (ERSR) in human glioma: Validation (AID 504836); further: 0% is about no effect
Outline: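 Stably transfected U87-MG human glioma cells carrying a GRP78-based luminescent sensor were seeded at 1000 cells/well, pin-dosed with compounds and incubated 16 h. Luciferase reagent was then added, and end-point luminescence was read after 10 min at room temperature.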

Sequence of Alpha-galactosidase (Coffea arabica) (Q42656 whole entry, looked up): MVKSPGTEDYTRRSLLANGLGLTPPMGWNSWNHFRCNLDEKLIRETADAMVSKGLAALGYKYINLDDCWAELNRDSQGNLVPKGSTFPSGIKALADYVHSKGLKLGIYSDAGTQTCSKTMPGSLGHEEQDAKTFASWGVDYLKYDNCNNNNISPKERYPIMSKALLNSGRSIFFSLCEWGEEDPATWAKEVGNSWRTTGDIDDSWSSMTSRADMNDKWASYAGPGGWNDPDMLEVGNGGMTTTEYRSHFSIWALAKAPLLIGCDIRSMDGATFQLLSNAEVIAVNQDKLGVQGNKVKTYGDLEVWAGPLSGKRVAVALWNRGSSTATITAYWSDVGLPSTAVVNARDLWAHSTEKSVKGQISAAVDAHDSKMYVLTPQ
Sequence of Nucleoprotein (Lymphocytic choriomeningitis virus (strain Armstrong)) (P09992 whole entry, looked up): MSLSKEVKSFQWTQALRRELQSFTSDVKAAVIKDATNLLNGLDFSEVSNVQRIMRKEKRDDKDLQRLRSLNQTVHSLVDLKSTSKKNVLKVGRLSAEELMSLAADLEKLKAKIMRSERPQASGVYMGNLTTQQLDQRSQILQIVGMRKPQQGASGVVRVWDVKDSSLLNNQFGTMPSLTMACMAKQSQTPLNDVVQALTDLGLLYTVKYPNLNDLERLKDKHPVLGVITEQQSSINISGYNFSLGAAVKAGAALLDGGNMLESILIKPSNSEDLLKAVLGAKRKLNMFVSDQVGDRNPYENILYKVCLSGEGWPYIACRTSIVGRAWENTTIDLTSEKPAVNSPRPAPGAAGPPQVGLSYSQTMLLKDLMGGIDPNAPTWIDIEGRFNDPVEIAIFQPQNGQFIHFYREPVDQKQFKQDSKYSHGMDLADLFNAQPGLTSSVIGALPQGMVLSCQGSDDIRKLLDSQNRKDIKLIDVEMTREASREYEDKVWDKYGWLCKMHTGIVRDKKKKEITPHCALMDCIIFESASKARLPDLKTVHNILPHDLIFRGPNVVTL
Sequence of Bile acid receptor (Homo sapiens) (Q96RI1 whole entry, looked up): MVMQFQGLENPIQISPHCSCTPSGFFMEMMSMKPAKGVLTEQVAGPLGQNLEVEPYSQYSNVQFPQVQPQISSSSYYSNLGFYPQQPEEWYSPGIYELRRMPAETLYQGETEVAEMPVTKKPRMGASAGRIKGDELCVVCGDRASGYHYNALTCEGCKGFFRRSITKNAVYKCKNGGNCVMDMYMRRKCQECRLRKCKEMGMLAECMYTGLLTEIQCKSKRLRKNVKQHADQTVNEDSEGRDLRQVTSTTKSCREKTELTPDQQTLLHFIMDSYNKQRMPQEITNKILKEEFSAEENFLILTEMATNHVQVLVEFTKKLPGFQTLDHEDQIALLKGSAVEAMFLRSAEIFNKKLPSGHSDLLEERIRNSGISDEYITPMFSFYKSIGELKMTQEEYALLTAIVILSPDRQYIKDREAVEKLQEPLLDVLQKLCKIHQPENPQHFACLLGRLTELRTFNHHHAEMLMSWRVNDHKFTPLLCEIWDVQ

NCCO/C=C/[C@H](N)C(=O)O
inactive: activation [1] 4.46% | Potency [2] | Potency [3] | Potency [4] | Potency [5]

N[C@H](C(=O)O)c1cc(O)cc(O)c1
inactive: outcome [6] | outcome [7] | outcome [8] | Potency [2] | Potency [3] | Potency [4] | Potency [5]

CC(C)[C@H](NC(=O)OCc1ccccc1)C(=O)N[C@H](C=O)Cc1ccccc1
inactive: outcome [6] | outcome [7] | outcome [8] | Potency [2] | Potency [3] | Potency [4] | Potency [5]

NCCNC(=O)c1ncsc1-c1cccc(F)c1
inactive: outcome [6] | outcome [7] | outcome [8] | Potency [2] | Potency [3] | Potency [4] | Potency [5]

Nc1ccc2c3c(cccc13)C(=O)NC2=O
inactive: outcome [7] | outcome [8] | Potency [2] | Potency [3] | Potency [4] | Potency [5]

c1ccc(CN2CCC3(CCCc4ccccc43)CC2)cc1
inactive: outcome [6] | outcome [7] | outcome [8] | Potency [2] | Potency [3] | Potency [4] | Potency [5]
